A selection: hits, their analogues and other compounds. The true share with any hit is near 10%.
LMNA splice mod: changes lamin A minigene splicing in HeLa cells; HeLa LMNA splicing GFP/RFP minigene ratio, 48 h; Potency, µM (series often up to 46.1 µM), hits mostly inhibitors; hit rate 0.01% among 200,000; AID 1487; active = well fitted inhibition curve with a large enough effect in the signal ratio, with a control signal flat, not every such curve was filed as active; inconclusive = small, poorly fitted or top-dose-only effect, or effect the other way, or a change in a side signal; the % refers to the signal ratio
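Read-out is the ratio of GFP to DsRed2 object intensity, acquired by 488 nm laser-scanning cytometry on HeLa lamin A-EGFP minigene reporter cells. Compound incubation 48 hrs at 37 °C in Opti-MEM with 2% FBS; DMSO 0.5% final.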
PNC inhibitor: perinucleolar compartment assembly inhibition | PC3M PTB-GFP, PNC prevalence imaging, 16 h; hits give low values | hit rate 3.1% among 140,000 | AID 2417 | activity change (PNC), negative = inhibition, % at 10 µM;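 active = readout at or below -70, meaning at least 70% loss of cells showing the perinucleolar compartment, a nuclear body marking cancer cells; inconclusive = readout between -30 and a set limit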
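Read-out is percentage of cells bearing a perinucleolar compartment, from automated 20x imaging of fixed, Hoechst-stained PC3M PTB-GFP cells. Cells were seeded 4 h, then exposed 16 h to compound (23 nl of library stock) in duplicate plates.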
HPGD block: HPGD (human) dehydrogenase inhibition. P15428. purified HPGD, NADH fluorescence kinetic, PGE2 substrate. Potency, µM, hits mostly inhibitors. hit rate 4.3% among 150,000. AID 894
Target sequence (P15428 whole entry, looked up): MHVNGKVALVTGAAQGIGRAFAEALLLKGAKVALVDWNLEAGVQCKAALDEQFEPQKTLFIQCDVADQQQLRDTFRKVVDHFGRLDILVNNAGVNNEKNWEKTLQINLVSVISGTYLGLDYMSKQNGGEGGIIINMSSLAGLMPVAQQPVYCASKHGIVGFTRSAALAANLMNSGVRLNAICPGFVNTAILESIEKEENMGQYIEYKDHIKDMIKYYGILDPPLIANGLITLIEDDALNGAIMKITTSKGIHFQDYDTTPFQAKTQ
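NADH formation kinetics: reaction with 30 uM PGE2 and 1 mM NAD+ (final), 20 nM enzyme, Tris-HCl pH 8 with Tween 20, after 15 min compound preincubation at room temperature. Fluorescence change, last versus first of five reads.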
ALDH1A1 inh: ALDH1A1 (human) enzyme inhibition | hit rate 7.3% among 220,000 | Purified ALDH1A1, NADH fluorescence, propionaldehyde substrate | Potency, µM (top dose mostly 75.3 µM), hits mostly inhibitors
Luc counter: counter-screen: inhibitors of Kinase-Glo firefly luciferase | hit rate 0.28% among 200,000 | Potency, µM (highest dose often 38.3 µM), usual class: inhibitors | Kinase-Glo luciferase, ATP luminescence, 8 min | Q27757; active = well fitted inhibition curve with a large enough effect; inconclusive = small, poorly fitted or top-dose-only effect; also: nearly all actives have a fitted effect of over 60% in size
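Recombinant Kinase-Glo luciferase, 10 uM ATP (linear range), luciferin; imidazole pH 7.2 / KCl / MgCl2 / Tween / BSA buffer; 8 min RT; luminescence.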
Numbers stand for hits; i = inactive; ? = inconclusive; nt = not tested or not shown; [ ] = another dose, or the depositor's remark. Unless noted, calls follow the shape of the dose curve; as a rule, active = well fitted inhibition curve with a large enough effect (not every such curve was filed as active); inconclusive = small, poorly fitted or top-dose-only effect, or another doubt; inactive = no such curve, though single readings can be large or run the other way.

SMILES	LMNA splice mod	PNC inhibitor	HPGD block	ALDH1A1 inh	Luc counter
Fc1ccc(-n2c(-c3ccc4c(c3)OCO4)n[nH]c2=S)cc1Cl	i	i	10µM	?	i
Cc1nnc(SCC(=O)N2CCN(Cc3ccccc3)CC2)s1	i	i	i	i	i
CCC(C)(C)NC(=O)C(c1cccn1C)N(C(=O)Cn1nnc2ccccc21)c1ccc(OC)cc1OC (stereo not given)	i	i	i	11µM	i
O=C(CS(=O)(=O)c1cn(Cc2ccc(Cl)cc2)c2ccccc12)N1CCCCC1	i	?	i	i	i
CN(C)CCCc1c2ccccc2nc2ccc(Cl)cc12	nt	nt	i	i[13.5 µM]	i[7.66 µM]
O=C(CSc1nc2cc(Cl)ccc2s1)c1cc2ccccc2o1	i	i	?	28.2µM	i
CCCCCCC(=O)N(O)C1CC(=O)N(Cc2ccccc2)C1=O (stereo not given)	?	?	17.8µM	3.55µM	i
Nc1cccc(OCc2nc(N)nc(N)c2-c2ccc(Cl)cc2)c1	nt	nt	i	i[13.5 µM]	i[7.66 µM]
Cc1ccc(-n2c(-c3ccccc3)c[nH]c2=S)cc1	nt	nt	nt	i	nt
C=CCN1C(c2ccc(OCC)cc2)=CS/C1=C(\C#N)c1nnc2n1CCCCC2	?	?	28µM	14µM	i
C[C@@H]1NC(=O)c2cc([N+](=O)[O-])cc(I)c2NCC[C@@H](C(N)=O)NC(=O)[C@H](CC(N)=O)NC1=O	i	-103.5	i	i	i
COc1cccc(/C=C2\SC(N)=NC2=O)c1OS(=O)(=O)c1ccccc1	nt	nt	nt	i	i
CCC(=O)[C@]12O[C@@]3(C4C(=O)OCCC41)N(Cc1ccccc1)C(C)=C(C(=O)OC)C(c1ccccc1)N3C2=O (stereo not given in full)	nt	nt	nt	i[13.5 µM]	nt
COc1ccc(CN(C(=O)Nc2cc(C)ccc2C)C2CCN(C(C)=O)CC2)cc1	i	nt	nt	nt	nt
O=C(O)C1C2C=CC(C2)C1C(=O)Nc1ccc(C(=O)N2CCCCC2)cc1 (stereo not given)	i	i	1.3µM	?	i
CCOc1ccccc1NC(=O)c1cnc(N2CCOCC2)c2ccccc12	i	nt	nt	nt	nt
O=C(CSc1ccc(C(F)(F)F)cc1[N+](=O)[O-])Nc1ccc2ccccc2c1	i	i	i	5.6µM	i
NC(=O)C1CCCN(C(=S)NCc2ccc3c(c2)OCO3)C1 (stereo not given)	nt	nt	nt	25.1µM	i
CCc1nc(Nc2ccc(OC)c(OC)c2)c2nnn(Cc3ccccc3Cl)c2n1	?	-119	?	?	i
CCCC[C@H]1C[C@@H]1[C@@H]1N(P(=O)(c2ccccc2)c2ccccc2)[C@](CO)(c2ccccc2)CC12CC2	nt	nt	i	i	i
N#CCCn1c(=O)c(-c2ccccc2)nc2cnc(N3CCOCC3)nc21	i	nt	nt	?	nt
COc1ccc(NC(=S)N(CCc2nc3cc(C)c(C)cc3[nH]2)Cc2cccnc2)cc1	i	i	i	13µM	i
O=C1CC(N(O)C2CC(=O)N(Cc3ccccc3)C2=O)C(=O)N1Cc1ccccc1 (stereo not given)	i	i	31.6µM	7.08µM	i
CCOc1c(Cl)cc(C(=O)Nc2ccccc2C(=O)O)cc1Cl	?	i	14µM	?	i
CCOC(=O)C1CCCN(C(=O)c2ccco2)C1 (stereo not given)	i	i	i	8.91µM	i
SMILES	LMNA splice mod	PNC inhibitor	HPGD block	ALDH1A1 inh	Luc counter
N#CCCn1c(=O)c(-c2ccccc2)nc2cnc(Oc3ccccc3)nc21	nt	nt	?	?	i
COc1cccc(/C=N/NC(=O)c2csc(-n3nc(C)cc3C(F)(F)F)n2)c1	i	-90	i	i	i
COC(=O)c1sccc1S(=O)(=O)N(CC(=O)Nc1cc(C)ccc1C)c1ccc(C)c(C)c1	i	nt	nt	nt	nt
CC(C)(C)[C@]1(O)CCN2CC3c4ccccc4CCc4cccc(c43)[C@@H]2C1 (stereo not given in full)	?	nt	i	i	i
Cc1cccc(-c2nnc3n2N=C(c2ccccc2Br)CS3)c1	?	i	2.51µM	?	i
CCOc1ccccc1N(CC(=O)Nc1ccc(S(=O)(=O)N2CCOCC2)cc1)S(=O)(=O)c1ccccc1	i	?	i	i	i
Cc1ccc(C)c(-n2c(-c3ccc4c(c3)OCO4)n[nH]c2=S)c1	i	i	?	?	i
CCOC(=O)CCC(NC(=O)CCCC(=O)NC(CCC(=O)OCC)C(=O)OCC)C(=O)OCC (stereo not given)	i	i	i	i	i
CCN1CCN(C(c2cccc(F)c2)c2c(O)cc(C)n(Cc3ccco3)c2=O)CC1 (stereo not given)	i	nt	nt	nt	nt
CC(C)[C@@H](CC(=O)N[C@@H]1CCCC[C@H]1C(=O)N[C@H](CC(=O)N[C@@H](CCC(=O)O)CC(=O)O)Cc1ccccc1)NC(=O)C[C@H](Cc1ccccc1)NC(=O)[C@@H]1CNCC[C@H]1N	nt	nt	i	i	i
O=C(NC(=S)N1CCN(c2ccccn2)CC1)c1ccco1	nt	nt	nt	11µM	i
CCN1C(C)=C(C(=O)OC)C(c2ccccc2)N2C(=O)[C@@]3(C(=O)OC)O[C@@]12C1C(=O)N(C)C(=O)C13 (stereo not given in full)	nt	nt	nt	i[13.5 µM]	nt
Cc1ccc(NS(=O)(=O)c2ccc(CCC(=O)NCc3cccnc3)cc2)cc1	i	nt	nt	8.91µM	i
Cc1cc(C)nc(N(C#N)CC(=O)c2ccccc2)n1	i	i	i	28.2µM	i
CC(C)C(=O)Nc1ccc(C(=O)N2CCCCCC2)cc1	i	i	2µM	i	i
CCOC(=O)c1cc(CC)sc1/N=C/c1c(O)ccc2ccccc12	?	-88.3	i	?	i
Cc1ccc(CN2CCCn3nc(C(=O)NCCc4ccccc4Cl)cc3C2=O)cc1	i	nt	nt	nt	nt
CCOC(=O)c1ccc(NC(=O)CN2C(=O)CSC2=O)cc1	i	-90	i	?	i
COc1cc(Cl)c(C)cc1NC(=O)CSc1ccccc1	i	-125	i	?	i
O=C(NC(c1ccccc1)c1ccccc1)c1ccc(Br)o1	i	i	i	0.794µM	i
Cc1cc(C)n(-c2nnc(Cl)c3ccccc23)n1	nt	nt	nt	3.55µM	i
COc1cccc(NC(=O)C(OC(=O)c2ccc([N+](=O)[O-])o2)c2ccccc2)c1 (stereo not given)	i	i	i	22.4µM	i
COc1ccc(C2CC(=O)c3c(C)nc(N4CCN(Cc5ccccc5)CC4)nc3C2)cc1OC (stereo not given)	?	i	i	25µM	i
COc1ccc(NS(=O)(=O)CC23CCC(CC2=O)C3(C)C)cc1 (stereo not given)	i	i	i	7.9µM	i
Clc1ccc2nnnc(-c3ccccc3)c2c1	?	-98	i	i	i
SMILES	LMNA splice mod	PNC inhibitor	HPGD block	ALDH1A1 inh	Luc counter
Cc1cccc(NC(=O)CN2C(=O)CCn3nc(-c4cccn4C)cc32)c1C	i	nt	nt	nt	nt
Cc1ccccc1OCCOc1ccccc1C=C(C#N)C#N	?	i	i	3.55µM	i
Cc1ccc(NC(=O)CSc2nc(=O)n(CCN3CCOCC3)c3c2CCC3)c(C)c1	i	nt	nt	nt	nt
Cc1ccc(Cl)c(Nc2ccccc2C(=O)O)c1Cl	?	i	i	i	i
S=c1[nH]nc(-c2cccnc2)o1	i	i	i	i	i
Cc1cc(C)c(C#N)c(SCC(=O)N2CCCCC2)n1	i	i	i	12.6µM	i
CCOC(=O)c1noc2ncnc(N3CCC(C)CC3)c12	i	nt	nt	nt	nt
CCOC(=O)c1c(N)sc2c1CCC(C)C2 (stereo not given)	?	?	?	13µM	i
CN(c1ccc(OCC(=O)N2CCN(c3ccc(F)cc3)CC2)cc1)S(=O)(=O)c1cccs1	i[9.22 µM]	nt	nt	i	i
CN1CCc2c(cc(O)c(O)c2Cl)C(c2cccc(Cl)c2)C1 (stereo not given)	?	nt	i	i	i
CC(C)c1ccc(S(=O)(=O)N2CCN(Cc3cccc(F)c3)CC2)cc1	i	nt	nt	nt	nt

Bioassay records: PubChem BioAssay, National Center for Advancing Translational Sciences (NCATS)
